Data as given in PubChem BioAssay.
Active and inactive are the calls of the source.

Experiments:
[1] = E. coli DRC41 culture turbidity changes, primary screen, E. coli filamentation inducer project, strain DRC41, OD650, 48 h (AID 1152);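 further: E. coli MC1000 strain DRC41 lacking acrAB efflux pump and sulA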; details: E. coli DRC41 (acrAB sulA), higher = more signal, called active from +8 up or from −8 down
[2] = small-molecule binders of probe aLefty1, primary screen, biochemical, small-molecule microarray, 635/667 nm fluorescence (AID 1153); details: higher = more signal;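 further: score merges spot fluorescence with signal-to-noise ratio from the scanned slide images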
[3] = PSAC antagonists in infected red cells, primary screen, cell-based, P. falciparum Indochina, OD700, 1 h (AID 1154); details: P. falciparum Indochina infected RBC osmotic lysis, higher = more signal, called active from +8 up or from −8 down
[4] = PSAC antagonists in infected red cells, primary screen, cell-based, P. falciparum Indochina, OD700, 2 h (AID 1155);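 further: lysis reports solute entry through the parasite surface anion channel PSAC; channel blockers reduce lysis of infected cells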; details: P. falciparum Indochina infected erythrocytes, osmotic lysis OD700; higher = more signal, called active from +8 up or from −8 down
[5] = osmotic lysis modulators in infected erythrocytes, primary screen, PSAC antagonist project, cell-based, P. falciparum Indochina, OD700, 3 h (AID 1156); details: higher = more signal, called active from +8 up or from −8 down
[6] = PSAC antagonists in infected red cells, primary screen, cell-based, P. falciparum Indochina, OD700, 18 h (AID 1157); details: P. falciparum Indochina infected erythrocytes, osmotic lysis OD700, 18 h; higher = more signal, called active from +8 up or from −8 down
[7] = modulators of S6 phosphorylation in cells, primary screen, cell-based, A549, cytoblot, luminescence, serum-stimulated (AID 1158); details: A549 phospho-S6 cytoblot, 5 h, higher = more signal;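 further: serum-stimulated A549 lung adenocarcinoma cells; signal is phosphorylated S6 detected by cytoblot immunostaining with HRP secondary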
[8] = target: NADPH oxidase 2 (Homo sapiens) (UniProt P04839); test: NOX2-dependent H2O2 signal modulators, primary screen, NOX inhibitor project, cell-based, HEK293-NOX2, PMA-stimulated, Amplex Red fluorescence (AID 1159); details: 45 min, higher = more signal, called active from +8 up or from −8 down; further: test concentration not given here
[9] = target: NADPH oxidase 4 (Homo sapiens) (UniProt Q9NPH5); test: NOX4-dependent H2O2 signal modulators, primary screen, NOX inhibitor project, cell-based, HEK293-NOX4, tetracycline-induced, Amplex Red fluorescence (AID 1160); details: 45 min, higher = more signal, called active from +8 up or from −8 down
[10] = target: NADPH oxidase 5 (Homo sapiens) (UniProt Q96PH1); test: NOX5-dependent H2O2 signal modulators, primary screen, NOX inhibitor project, cell-based, HEK293-NOX5, Amplex Red fluorescence (AID 1161); details: HEK293-NOX5, ionomycin, 45 min, higher = more signal
[11] = A549 cell viability effects, profiling panel, calcein-AM fluorescence, 48 h, basal (AID 1162); details: higher = more signal; further: test concentration not given here
[12] = adipocyte viability effects, profiling panel, cell-based, 3T3-L1 adipocytes, calcein-AM fluorescence, 48 h, basal (AID 1163); details: 3T3-L1 adipocytes viability, higher = more signal; further: test concentration not given here
[13] = HepG2 cell viability effects, profiling panel, calcein-AM fluorescence, 48 h, basal (AID 1164); details: higher = more signal; further: test concentration not given here
[14] = MM1S cell viability effects, profiling panel, calcein-AM fluorescence, 48 h, basal (AID 1165); details: higher = more signal;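 further: viability of MM1S multiple myeloma cells under basal unstimulated conditions; test concentration not given here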
[15] = basal RPMI8226 viability, no added stimulus, profiling panel, cell-based, calcein-AM fluorescence, 48 h, PK04 Diversity Set (AID 1166); details: RPMI8226 myeloma viability, higher = more signal;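 further: cells grown under basal conditions without added stimulus; test concentration not given here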
[16] = basal HepG2 mitochondrial membrane potential changes, profiling panel, cell-based, JC-1 fluorescence, 24 h, 100 nL compound (AID 1167); details: higher = more signal; further: test concentration not given here
[17] = basal 3T3-L1 adipocyte mitochondrial potential changes, profiling panel, cell-based, JC-1 fluorescence, 3T3-L1 adipocytes, 24 h, 100 nL compound (AID 1168); details: JC-1 mitochondrial fluorescence, higher = more signal, called active from +8 up or from −8 down; further: test concentration not given here
[18] = basal RPMI8226 mitochondrial membrane potential changes, profiling panel, cell-based, JC-1 fluorescence, 24 h, 100 nL compound (AID 1169); details: RPMI8226 myeloma, JC-1 mitochondrial potential fluorescence, higher = more signal; further: test concentration not given here
[19] = basal MM1S mitochondrial membrane potential changes, profiling panel, cell-based, JC-1 fluorescence, 24 h, 100 nL compound (AID 1170); details: higher = more signal; further: test concentration not given here
[20] = A549 lung cancer cell viability effects, profiling panel, resazurin fluorescence, 24 h, PK04 Diversity Set (AID 1171); details: higher = more signal, called active from +8 up or from −8 down; further: test concentration not given here

Chain of NADPH oxidase 5 (Homo sapiens) (Q96PH1 whole entry, looked up): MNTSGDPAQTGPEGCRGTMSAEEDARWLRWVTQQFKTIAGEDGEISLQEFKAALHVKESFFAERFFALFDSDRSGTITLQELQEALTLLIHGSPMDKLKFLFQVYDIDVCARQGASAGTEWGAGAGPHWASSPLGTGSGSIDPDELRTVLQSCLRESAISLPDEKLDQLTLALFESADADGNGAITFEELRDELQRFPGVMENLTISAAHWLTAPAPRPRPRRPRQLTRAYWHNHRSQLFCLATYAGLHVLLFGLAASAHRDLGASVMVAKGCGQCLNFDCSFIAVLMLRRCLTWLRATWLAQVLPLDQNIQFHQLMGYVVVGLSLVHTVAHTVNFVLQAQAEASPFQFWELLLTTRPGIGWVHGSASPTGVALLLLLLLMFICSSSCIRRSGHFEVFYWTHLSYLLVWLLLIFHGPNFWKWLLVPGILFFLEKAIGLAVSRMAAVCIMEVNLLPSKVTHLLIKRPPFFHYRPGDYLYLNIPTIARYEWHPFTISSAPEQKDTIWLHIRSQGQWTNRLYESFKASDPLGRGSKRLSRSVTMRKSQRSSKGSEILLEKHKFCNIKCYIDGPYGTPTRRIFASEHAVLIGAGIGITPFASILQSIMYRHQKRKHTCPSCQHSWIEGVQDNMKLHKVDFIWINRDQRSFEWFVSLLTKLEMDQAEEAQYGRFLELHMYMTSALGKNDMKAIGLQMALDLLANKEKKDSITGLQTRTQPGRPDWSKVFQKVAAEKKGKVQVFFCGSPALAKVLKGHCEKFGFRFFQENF
Chain of NADPH oxidase 2 (Homo sapiens) (P04839 whole entry, looked up): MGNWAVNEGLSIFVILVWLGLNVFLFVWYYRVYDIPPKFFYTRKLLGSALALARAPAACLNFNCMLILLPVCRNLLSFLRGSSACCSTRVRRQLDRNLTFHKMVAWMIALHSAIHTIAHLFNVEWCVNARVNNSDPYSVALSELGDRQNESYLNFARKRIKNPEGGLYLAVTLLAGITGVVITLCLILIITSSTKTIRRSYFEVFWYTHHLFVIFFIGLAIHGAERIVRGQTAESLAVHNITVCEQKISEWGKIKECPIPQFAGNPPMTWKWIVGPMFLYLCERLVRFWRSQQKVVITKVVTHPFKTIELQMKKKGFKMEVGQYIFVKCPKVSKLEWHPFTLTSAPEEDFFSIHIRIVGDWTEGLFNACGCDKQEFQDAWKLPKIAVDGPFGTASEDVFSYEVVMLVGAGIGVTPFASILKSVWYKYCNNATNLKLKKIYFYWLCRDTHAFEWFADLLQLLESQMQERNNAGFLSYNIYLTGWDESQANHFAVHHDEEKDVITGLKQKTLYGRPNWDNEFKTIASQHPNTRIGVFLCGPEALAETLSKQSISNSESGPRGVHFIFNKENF
Chain of NADPH oxidase 4 (Homo sapiens) (Q9NPH5 whole entry, looked up): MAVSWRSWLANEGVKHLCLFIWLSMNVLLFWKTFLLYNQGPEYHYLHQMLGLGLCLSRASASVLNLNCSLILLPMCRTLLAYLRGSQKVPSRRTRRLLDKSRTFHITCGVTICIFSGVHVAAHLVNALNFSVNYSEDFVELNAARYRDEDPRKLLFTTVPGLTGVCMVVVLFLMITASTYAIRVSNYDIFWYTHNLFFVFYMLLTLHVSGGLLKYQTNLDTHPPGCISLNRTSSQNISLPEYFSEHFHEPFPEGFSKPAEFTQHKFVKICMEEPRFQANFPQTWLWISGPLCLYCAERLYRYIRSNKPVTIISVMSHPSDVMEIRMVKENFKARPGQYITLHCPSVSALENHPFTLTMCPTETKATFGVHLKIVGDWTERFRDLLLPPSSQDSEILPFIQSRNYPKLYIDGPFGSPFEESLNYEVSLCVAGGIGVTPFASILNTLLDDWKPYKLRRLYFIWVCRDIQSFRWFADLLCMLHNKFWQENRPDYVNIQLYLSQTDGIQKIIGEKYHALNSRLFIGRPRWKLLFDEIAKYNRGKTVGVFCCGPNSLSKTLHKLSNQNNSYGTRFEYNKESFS

Structure (SMILES)	z-score [1]	composite z-score [2]	z-score [3]	z-score [4]	z-score [5]	z-score [6]	z-score [7]	z-score [8]	z-score [9]	z-score [10]	z-score [11]	z-score [12]	z-score [13]	z-score [14]	z-score [15]	z-score [16]	z-score [17]	z-score [18]	z-score [19]	z-score [20]
COCCOC(=O)N1C(=O)[C@@]2(c3cc(C#CC4(O)CCCCCC4)ccc31)[C@H](c1ccc(OCCO)cc1)N1[C@H](c3ccccc3)[C@H](c3ccccc3)OC(=O)[C@H]1[C@@H]2C(=O)N1CCN(c2ncccn2)CC1	-0.393 (inactive)	0.813	7.73 (inactive)	2.47 (inactive)	0.493 (inactive)	1.12 (inactive)	-0.537	1.61 (inactive)	0.854 (inactive)	1.83	-0.147	-0.507	-0.0949	-0.373	0.182	-0.643	0.295 (inactive)	-0.266	-1.19	-0.473 (inactive)
C[C@H]1NC(=O)[C@@]23C(=O)N[C@@H](Cc4ccccc4)C2[C@H](C)[C@@]2(C)O[C@H]2C3/C=C/C/C=C\CNC(=O)[C@@H]2CCCN2C1=O (stereo not given in full)	-0.0438 (inactive)	-0.0046	0.306 (inactive)	0.189 (inactive)	0.159 (inactive)	0.108 (inactive)	-0.199	-0.0374 (inactive)	1.41 (inactive)	0.41	-0.197	0.286	-0.0389	-1.6	0.727	-0.0133	0.0802 (inactive)	0.263	-0.507	0.437 (inactive)
C=C(CCCC)/C(=C/C[C@H](OC(C)=O)c1ccccc1OCCO)c1cc(C(=O)OC)ccc1OC	1.02 (inactive)	-0.0046	15.1 (active)	0.621 (inactive)	2.54 (inactive)	-1.43 (inactive)	0.708	0.254 (inactive)	0.101 (inactive)	-1.92	0.379	1.66	-0.418	-1.36	-1.93	2.79	0.63 (inactive)	0.275	0.0208	0.423 (inactive)
COC(=O)C[C@H]1O[C@]2(C(=O)N(C)c3ccccc32)[C@@H](C)[C@@H]1[Si](C)(C)F	2.91 (inactive)	0.0982	-0.0899 (inactive)	-0.562 (inactive)	-0.338 (inactive)	-2.12 (inactive)	1.26	-0.771 (inactive)	0.555 (inactive)	1.45	0.0967	0.587	1.21	0.0544	-0.804	0.65	-0.125 (inactive)	0.452	0.632	2.22 (inactive)
C[C@H]1C2[C@H](Cc3ccccc3)NC(=O)[C@]23C(=O)N[C@H](Cc2ccccc2)C(=O)N2CCC[C@H]2C(=O)NC/C=C\C/C=C/C3[C@@H]2O[C@]12C (stereo not given in full)	0.637 (inactive)	-0.026	1.4 (inactive)	-1.49 (inactive)	-1.3 (inactive)	-2.52 (inactive)	0.477	0.977 (inactive)	1.14 (inactive)	1.73	1.4	0.993	0.445	0.0625	-0.0608	0.725	0.736 (inactive)	-0.243	-0.634	0.559 (inactive)
C=CCOC(=O)[C@H]1[C@@H]2C(=O)O[C@@H](c3ccccc3)[C@@H](c3ccccc3)N2[C@@H](c2ccc(OCCOC(=O)[C@H]3C[C@H]4C(=O)N[C@@H](CCCCNC(C)=O)C(=O)N4[C@H]3c3cccc(OCCO)c3)cc2)[C@]12C(=O)Nc1ccccc12	-0.0842 (inactive)	0.179	3.6 (inactive)	1.52 (inactive)	3.95 (inactive)	1.01 (inactive)	-0.116	2.19 (inactive)	1.93 (inactive)	0.8	-0.112	0.457	-0.696	-0.297	0.728	-0.235	1.91 (inactive)	-0.0898	-0.67	0.319 (inactive)
C=C(C(=O)CC[C@@H](OC(=O)c1cccnc1)c1ccccc1OCCO)C(C)C	0.151 (inactive)	0.106	15.1 (active)	2.08 (inactive)	0.759 (inactive)	0.601 (inactive)	0.149	-0.551 (inactive)	-0.118 (inactive)	-1.34	-0.125	0.909	-0.599	-1.81	-1.08	-1.17	0.208 (inactive)	-0.356	-1.07	-0.414 (inactive)
COC(=O)[C@@]1(Cc2ccc(F)cc2)[C@H]2c3cc(C(=O)N(C)C)n(Cc4ccc(Cl)c(C(F)(F)F)c4)c3C[C@H]2CN1C(=O)c1ccccc1	-1.91 (inactive)	1.54	7.17 (inactive)	2.13 (inactive)	0.512 (inactive)	1.72 (inactive)	-0.186	0.23 (inactive)	-1.2 (inactive)	0.627	-1.16	-0.207	-1.04	-2.26	-4.06	1.96	-1.47 (inactive)	-0.854	-1.54	-1.27 (inactive)
CN(C)CCCC[C@@H]1NC(=O)[C@@H]2C[C@H](C(=O)NCCCCCCN)[C@H](c3cccc(OCCO)c3)N2C1=O	-0.3 (inactive)	1.1	3.07 (inactive)	0.198 (inactive)	1.87 (inactive)	0.105 (inactive)	0.292	0.956 (inactive)	1.14 (inactive)	0.941	-0.481	1.24	-1.21	-0.304	0.294	-1.3	-0.735 (inactive)	-0.17	0.454	-0.511 (inactive)
